Assay results published in PubChem BioAssay.
Active and inactive are the calls of the source. Unless noted, the rule behind the calls is not given here.

Tests used:
[1] = compounds binding Alexa647 anti-His antibody – biochemical, small-molecule microarray, 635 nm fluorescence, artefact control for SMM control protein annotation, primary screen (AID 1128); conditions: higher = more signal;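 note: score merges feature fluorescence with signal-to-noise for each printed compound spot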
[2] = tested on: Human papillomavirus type 1a E7 protein (residues 1-88); experiment: HPV1a E7 small-molecule binders, primary screen, biochemical, small-molecule microarray, residues 1-88, 635 nm (AID 1129); conditions: small-molecule microarray binding, fluorescence 635 nm; higher = more signal
[3] = target: Focal adhesion kinase 1 (Homo sapiens) (UniProt Q05397); experiment: PTK2 protein binding on printed compound slides – biochemical, small-molecule microarray, 635/667 nm fluorescence, BSA, DTT, primary screen (AID 1130); conditions: 635 nm fluorescence, higher = more signal;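 note: composite of spot emission at 667 nm and signal to noise over triplicate slides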
[4] = tested on: Fibrinogen (Alexa647-labelled); experiment: Alexa647-fibrinogen binding to printed small molecules – biochemical, small-molecule microarray, 635/667 nm fluorescence, artefact control for SMM control-protein annotation, profiling panel (AID 1131); conditions: fibrinogen-A647 binding fluorescence, higher = more signal;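 note: z-score merges 667 nm fluorescence with per-spot signal-to-noise over triplicate slides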
[5] = target: Follistatin (Homo sapiens) (UniProt P19883); experiment: FST protein binding to printed compounds – biochemical, small-molecule microarray, 635/667 nm fluorescence, primary screen (AID 1132); conditions: 635 nm fluorescence, higher = more signal
[6] = target: Fibroblast growth factor 2 (Homo sapiens) (UniProt P09038); experiment: basic fibroblast growth factor binding to printed compounds – biochemical, small-molecule microarray, 635/667 nm fluorescence, primary screen (AID 1133); conditions: FGF2, fluorescence 635/667, higher = more signal
[7] = JC-1 mitochondrial potential readout, lung cancer cells – cell-based, A549, JC-1 fluorescence, basal, 24 h, 100 nL, profiling panel (AID 1138); conditions: higher = more signal;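 note: A549 lung adenocarcinoma cells under basal conditions with no added stimulus; test concentration not given here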
Lefty1 = Lefty1 protein binding to printed compounds – biochemical, small-molecule microarray, 635/667 nm fluorescence, primary screen (AID 1139); conditions: fluorescence 635/667, higher = more signal
[8] = tested on: wheat germ agglutinin (Triticum aestivum), Alexa647-labelled; experiment: Alexa647-WGA lectin binding to printed small molecules – biochemical, small-molecule microarray, 635/667 nm fluorescence, artefact control for SMM control-protein annotation, profiling panel (AID 1140); conditions: WGA-A647 binding, 635 nm fluorescence, higher = more signal;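 note: score merges 667 nm feature emission with signal to noise over triplicate slides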
[9] = target: Luciferin 4-monooxygenase (Photinus pyralis) (UniProt P08659); experiment: inhibition of purified Photinus pyralis luciferase – biochemical, luminescence, purified enzyme, 2006 set, primary screen (AID 1141); conditions: purified firefly luciferase, SteadyGlo luminescence, 30 min; higher = more signal, called active from +8 up or from −8 down;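 note: cell-free assay with purified firefly luciferase at 100 ng per well in PBS; test concentration not given here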
[10] = tested on: Wnt5a (protein binding on small-molecule microarray); experiment: small molecules binding Wnt5a protein – biophysical, small-molecule microarray, 635/667 nm fluorescence, primary screen (AID 1142); conditions: 635 nm fluorescence, higher = more signal;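 note: fluorescence read at 667 nm with signal to noise per printed feature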
[11] = ATP-based viability of Huh7 replicon cells – cell-based, CellTiter-Glo luminescence, basal, 48 h, cytotoxicity control for HCV replication inhibitor project, primary screen (AID 1143); conditions: higher = more signal, called active from +8 up or from −8 down;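 note: Huh7 hepatoma cells carrying a hepatitis C replication reporter with no stimulus; test concentration not given here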
[12] = Pseudomonas biofilm growth suppression – PAO1 strain, BacTiter-Glo luminescence, LB-PBS, primary screen (AID 1144); conditions: P. aeruginosa PAO1 biofilm, 12 h, higher = more signal
[13] = basal CRE-LacZ reporter activity in PC12 – cell-based, unstimulated, primary screen (AID 1145); conditions: no forskolin, luminescence, 4.5 h, higher = more signal, called active from +8 up or from −8 down
[14] = forskolin-driven CRE-LacZ activity in PC12 – cell-based, CRE-LacZ reporter, forskolin-stimulated, primary screen (AID 1146); conditions: luminescence, 4.5 h, higher = more signal, called active from +8 up or from −8 down;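 note: PC12 cells with 6xCRE LacZ reporter stimulated by forskolin 10 µM; beta-galactosidase reporter signal reflecting CREB driven transcription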
[15] = target: Streptavidin (Streptomyces avidinii) (UniProt P22629); experiment: compounds binding control protein streptavidin – biophysical, small-molecule microarray, 635/667 nm fluorescence, artefact control for SMM compound annotation, primary screen (AID 1147); conditions: higher = more signal;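 note: signal reflects streptavidin binding to arrayed compounds as a control protein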
[16] = probe aInhba binding on compound microarray – biochemical, small-molecule microarray, 635/667 nm fluorescence, primary screen (AID 1148); conditions: higher = more signal;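 note: score merges 667nm spot fluorescence with signal-to-noise for antibody binding to printed compounds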
Torsin-1A (Homo sapiens) [17] = target: Torsin-1A (Homo sapiens) (UniProt O14656); experiment: TOR1A wild-type binding on microarray – cell lysate, small-molecule microarray, lysate, 635/667 nm, primary screen (AID 1149); conditions: COS7 hTOR1A-WT lysate, 635 nm fluorescence, higher = more signal
Torsin-1A (Homo sapiens) [18] = target: Torsin-1A (Homo sapiens) (UniProt O14656); experiment: torsin A mutant lysate binding on microarrays – cell lysate, small-molecule microarray, COS7 lysate, 635/667 nm fluorescence, primary screen (AID 1150); conditions: COS7 hTOR1A mutant lysate, 635 nm fluorescence, higher = more signal;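 note: score pools 667 nm emission and signal to noise measuring lysate protein binding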
[19] = tested on: Sonic hedgehog protein (Shh); experiment: Sonic hedgehog microarray binding compounds – biochemical, small-molecule microarray, 635/667 nm fluorescence, primary screen (AID 1151); conditions: 635 nm fluorescence, higher = more signal;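 note: Shh protein binding to compounds spotted on small-molecule microarray slides; score combines spot fluorescence intensity with signal-to-noise across triplicate slides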

Chain of Follistatin (Homo sapiens) (P19883 whole entry, looked up): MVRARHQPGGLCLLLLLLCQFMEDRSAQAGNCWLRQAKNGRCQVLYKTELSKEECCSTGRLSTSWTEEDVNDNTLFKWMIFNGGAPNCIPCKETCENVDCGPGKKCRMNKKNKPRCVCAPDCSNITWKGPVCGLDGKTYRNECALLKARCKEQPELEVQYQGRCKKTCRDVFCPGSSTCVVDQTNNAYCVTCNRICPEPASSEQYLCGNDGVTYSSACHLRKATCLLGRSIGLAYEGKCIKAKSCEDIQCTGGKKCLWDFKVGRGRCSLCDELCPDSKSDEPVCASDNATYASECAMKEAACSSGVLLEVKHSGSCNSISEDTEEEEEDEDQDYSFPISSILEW
Chain of Streptavidin (Streptomyces avidinii) (P22629 whole entry, looked up): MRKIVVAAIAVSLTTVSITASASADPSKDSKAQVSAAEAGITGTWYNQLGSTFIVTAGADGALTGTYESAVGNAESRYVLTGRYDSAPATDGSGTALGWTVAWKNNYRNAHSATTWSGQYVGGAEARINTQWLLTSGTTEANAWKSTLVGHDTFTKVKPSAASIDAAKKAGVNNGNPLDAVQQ
Chain of Fibroblast growth factor 2 (Homo sapiens) (P09038 whole entry, looked up): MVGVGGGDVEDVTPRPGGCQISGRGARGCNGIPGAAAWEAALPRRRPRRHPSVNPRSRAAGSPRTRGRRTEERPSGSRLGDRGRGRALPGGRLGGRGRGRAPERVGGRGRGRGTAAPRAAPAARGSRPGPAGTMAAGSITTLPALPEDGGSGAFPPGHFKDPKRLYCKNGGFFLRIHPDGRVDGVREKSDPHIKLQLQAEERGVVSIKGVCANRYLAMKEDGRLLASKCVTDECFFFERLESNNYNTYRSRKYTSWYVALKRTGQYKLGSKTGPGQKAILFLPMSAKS
Chain of Luciferin 4-monooxygenase (Photinus pyralis) (P08659 whole entry, looked up): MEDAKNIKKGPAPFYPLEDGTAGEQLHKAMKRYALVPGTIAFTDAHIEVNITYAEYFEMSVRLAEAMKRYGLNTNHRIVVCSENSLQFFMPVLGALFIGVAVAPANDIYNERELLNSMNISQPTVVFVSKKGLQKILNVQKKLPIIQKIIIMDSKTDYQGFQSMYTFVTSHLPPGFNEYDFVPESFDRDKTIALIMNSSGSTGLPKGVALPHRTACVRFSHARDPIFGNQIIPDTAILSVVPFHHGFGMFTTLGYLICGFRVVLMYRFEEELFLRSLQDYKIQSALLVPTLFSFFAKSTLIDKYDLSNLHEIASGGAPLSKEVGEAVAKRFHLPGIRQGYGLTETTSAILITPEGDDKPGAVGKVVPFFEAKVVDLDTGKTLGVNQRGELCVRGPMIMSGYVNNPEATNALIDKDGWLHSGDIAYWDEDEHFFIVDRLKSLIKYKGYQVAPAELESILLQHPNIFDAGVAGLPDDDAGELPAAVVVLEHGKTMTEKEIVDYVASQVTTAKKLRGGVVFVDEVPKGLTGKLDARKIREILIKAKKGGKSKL
Chain of Torsin-1A (Homo sapiens) (O14656 whole entry, looked up): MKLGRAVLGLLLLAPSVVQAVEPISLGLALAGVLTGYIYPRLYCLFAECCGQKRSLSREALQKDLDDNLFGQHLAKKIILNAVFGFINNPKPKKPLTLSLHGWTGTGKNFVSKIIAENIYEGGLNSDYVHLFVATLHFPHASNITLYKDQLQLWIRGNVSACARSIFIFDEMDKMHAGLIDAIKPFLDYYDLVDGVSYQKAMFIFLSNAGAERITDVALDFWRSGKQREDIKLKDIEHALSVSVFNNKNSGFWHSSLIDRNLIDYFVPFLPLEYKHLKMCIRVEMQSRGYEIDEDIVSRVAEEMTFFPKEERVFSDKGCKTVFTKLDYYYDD
Chain of Focal adhesion kinase 1 (Homo sapiens) (Q05397 whole entry, looked up): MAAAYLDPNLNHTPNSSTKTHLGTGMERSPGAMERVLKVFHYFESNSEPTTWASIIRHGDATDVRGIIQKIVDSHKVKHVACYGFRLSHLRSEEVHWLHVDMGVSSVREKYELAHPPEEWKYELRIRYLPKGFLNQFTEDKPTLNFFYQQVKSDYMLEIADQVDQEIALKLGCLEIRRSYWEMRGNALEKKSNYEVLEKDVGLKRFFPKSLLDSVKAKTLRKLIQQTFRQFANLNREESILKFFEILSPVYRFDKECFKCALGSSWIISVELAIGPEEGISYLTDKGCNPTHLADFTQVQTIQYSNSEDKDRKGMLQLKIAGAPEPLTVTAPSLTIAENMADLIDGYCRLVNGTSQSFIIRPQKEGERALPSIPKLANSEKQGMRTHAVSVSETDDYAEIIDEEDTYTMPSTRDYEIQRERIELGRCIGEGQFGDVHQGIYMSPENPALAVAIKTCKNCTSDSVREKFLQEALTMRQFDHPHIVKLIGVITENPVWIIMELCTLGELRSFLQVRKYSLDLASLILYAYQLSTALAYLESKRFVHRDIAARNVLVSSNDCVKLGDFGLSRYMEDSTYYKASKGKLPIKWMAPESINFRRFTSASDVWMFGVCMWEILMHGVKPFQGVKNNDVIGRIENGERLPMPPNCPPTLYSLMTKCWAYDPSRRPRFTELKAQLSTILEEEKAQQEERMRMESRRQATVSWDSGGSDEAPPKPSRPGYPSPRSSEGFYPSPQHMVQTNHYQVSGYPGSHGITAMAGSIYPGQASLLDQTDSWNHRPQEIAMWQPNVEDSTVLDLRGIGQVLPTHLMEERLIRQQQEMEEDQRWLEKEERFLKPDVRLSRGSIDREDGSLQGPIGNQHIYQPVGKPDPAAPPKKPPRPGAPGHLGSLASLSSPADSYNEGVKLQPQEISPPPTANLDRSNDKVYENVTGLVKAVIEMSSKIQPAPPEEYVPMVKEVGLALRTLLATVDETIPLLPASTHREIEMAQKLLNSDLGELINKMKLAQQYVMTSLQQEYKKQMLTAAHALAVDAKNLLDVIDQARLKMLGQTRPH

Structure (SMILES)	composite z-score [1]	composite z-score [2]	composite z-score [3]	composite z-score [4]	composite z-score [5]	composite z-score [6]	z-score [7]	composite z-score (Lefty1)	composite z-score [8]	z-score [9]	composite z-score [10]	z-score [11]	z-score [12]	z-score [13]	z-score [14]	composite z-score [15]	composite z-score [16]	composite z-score (Torsin-1A (Homo sapiens) [17])	composite z-score (Torsin-1A (Homo sapiens) [18])	composite z-score [19]
COc1ccc([Si](C)(C)[C@H]2[C@H](CC(=O)N3Cc4ccccc4C[C@H]3CO)O[C@@]3(C(=O)N(Cc4ccc(N5CCC5=O)cc4)c4ccccc43)[C@@H]2C)cc1	1.72	1.13	1.12	0.42	1.33	1.32	1.11	1.56	0.104	0.511 (inactive)	0.66	-6.48 (inactive)	0.522 (inactive)	0.656 (inactive)	-0.317 (inactive)	0.679	0.256	1.27	0.574	1.85
CC(C)C[C@@H]1NC(=O)[C@H]2C[C@@H](C(=O)NCCCCCCN)[C@@H](c3ccc(O)cc3)N2C1=O	2.99	-0.313	0.496	0.8	1.32	0.823	-1.06	0.632	0.0592	-0.288 (inactive)	0.0135	-0.875 (inactive)	0.469 (inactive)	0.553 (inactive)	1.08 (inactive)	0.569	0.243	1.07	0.339	0.553
CCCCN1CC=CC23O[C@@H]4C=CCOC(=O)[C@@H]4[C@H]2C(=O)N(CCCCCO)[C@@H]3C1=O (stereo not given in full)	0.0981	-0.444	-0.204	-0.921	-0.712	-0.342	-0.478	-0.393	-0.651	0.01 (inactive)	-0.103	0.445 (inactive)	-1.08 (inactive)	-0.761 (inactive)	-0.645 (inactive)	-1.32	-0.0531	-0.915	1.23	1.07
C[C@@H]1ON(c2cccc(C(=O)OC(C)(C)C)c2)[C@H](c2ccc(Br)cc2)[C@H]1C(=O)N1C(=O)OC[C@H]1Cc1ccccc1	0.556	0.77	0.306	0.937	1.21	0.735	1.63	0.766	0.106	-0.68 (inactive)	0.458	-0.242 (inactive)	0.938 (inactive)	1.49 (inactive)	-0.278 (inactive)	0.852	0.134	0.18	0.389	0.937
CN(C)CCCNC(=O)[C@@]1(C)c2ccccc2C(=O)N(Cc2cc(F)cc(C(F)(F)F)c2)[C@H]1c1ccc(CO)cc1	-0.731	-0.358	0.63	-0.0121	-0.673	-0.67	-0.202	-0.91	0.397	-0.0378 (inactive)	-0.569	-1.69 (inactive)	1.25 (inactive)	-0.0888 (inactive)	0.506 (inactive)	-0.432	-0.179	-1.2	0.301	-0.335
CCOC(=O)C[C@H]1[C@H](OC(=O)Cc2ccc3c(c2)OCO3)[C@@H](NC(=O)c2ccc3ccccc3c2)c2cc(OCCCO)ccc2N1C(=O)c1ccccc1	0.638	0.878	0.675	0.823	0.375	0.111	1.84	0.593	0.271	-1.05 (inactive)	0.0819	-0.23 (inactive)	-0.784 (inactive)	4.07 (inactive)	0.005 (inactive)	0.397	0.0184	0.0289	0.458	0.601
O=C1NC(=O)C2C1C=CC(C(O)Cc1ccccc1)N2Nc1ccc(Cl)cc1Cl (stereo not given)	0.432	-0.364	0.247	0.773	0.178	-0.644	2.92	-0.695	0.834	0.981 (inactive)	-0.209	-0.0389 (inactive)	-0.171 (inactive)	0.44 (inactive)	0.115 (inactive)	0.889	0.0345	-0.0973	1.12	-0.546
O=C(O)[C@@]1(CCS(=O)(=O)c2ccccc2)COC(c2ccc(OCCCO)cc2)=N1	-0.777	-0.0191	-0.283	-1.2	0.0153	-0.23	-0.487	-1.34	-0.0996	0.299 (inactive)	-0.142	0.122 (inactive)	1.98 (inactive)	-0.389 (inactive)	-0.298 (inactive)	-0.439	-0.108	-0.792	0.333	-1.03
CCOc1cc(C(O)C2C=CC3C(=O)N(c4ccccc4)C(=O)C3N2Nc2ccccc2)ccc1O (stereo not given)	1.3	1.19	1.54	0.896	0.608	-0.106	-0.0767	-0.231	0.471	-1.15 (inactive)	-0.206	0.318 (inactive)	-0.802 (inactive)	2.15 (inactive)	0.838 (inactive)	0.0572	-0.128	-0.577	1.66	-0.14
C=CCOC(=O)[C@@H]1[C@H]2C(=O)O[C@H](c3ccccc3)[C@H](c3ccccc3)N2[C@H](c2ccc(OCCOC(=O)[C@@H]3C[C@@H]4C(=O)N5CCC[C@H]5C(=O)N4[C@@H]3c3ccc(O)cc3)cc2)[C@@]12C(=O)Nc1ccc(I)cc12	0.426	1.19	0.928	0.837	1.29	1.2	-1.58	0.793	0.635	-0.291 (inactive)	0.0017	-1.51 (inactive)	-1.72 (inactive)	-1.48 (inactive)	-1.75 (inactive)	1.11	-0.101	0.711	0.878	1.82
CCCCN1CC=CC23O[C@@H]4/C=C\CCC(C)OC(=O)C4[C@H]2C(=O)N(CCCCCO)[C@@H]3C1=O (stereo not given in full)	-0.383	-0.69	-0.883	-0.773	-1.13	-0.781	-0.175	-0.234	-0.245	0.762 (inactive)	-0.612	0.0396 (inactive)	-0.398 (inactive)	0.191 (inactive)	-0.0864 (inactive)	-1.24	-0.246	-1.6	-1.78	-0.0223
CC(C)(C)OC(=O)CC[C@]1(C(=O)O)N=C(c2ccc(OCCCO)cc2)O[C@H]1c1ccccc1N=[N+]=[N-]	1.95	0.815	0.238	0.882	0.891	0.0606	-0.974	-0.811	0.963	-10.5 (active)	0.629	-0.686 (inactive)	0.448 (inactive)	-0.38 (inactive)	-0.658 (inactive)	1.32	0.825	-0.09	0.414	-0.815
C=CC[C@]1(C(=O)N2CCCCC2)N=C(c2ccc(OCCCO)cc2)O[C@H]1c1ccccc1	2.2	1.19	0.702	0.928	1.3	-0.165	1.48	-0.395	0.676	-0.728 (inactive)	0.15	-3.83 (inactive)	0.351 (inactive)	2.73 (inactive)	0.0819 (inactive)	0.224	0.573	0.29	1.11	-0.328
